Screens from PubChem BioAssay.
Pf growth 48h: inhibits P. falciparum growth in the first generation, 48 h; P. falciparum luciferase growth in erythrocytes, 48 h; Potency, µM (highest dose often 28.7 µM), most hits filed as inhibitors; 310,000 tested, 5.9% active; AID 504832
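Erythrocytes infected with P. falciparum carrying an integrated firefly luciferase reporter (2% hematocrit, 0.1% parasitemia final) were exposed to compounds in RPMI 1640 with 0.5% Albumax at 37 C, 5% CO2. Growth inhibition was scored as reduced luminescence.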
Pf growth 96h: inhibits malaria parasite growth, 96 h. P. falciparum luciferase reporter growth, 96 h. Potency, µM (titrated, usually from 28.7 µM), most hits filed as inhibitors. 320,000 tested, 6.9% active. AID 504834
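Parasite growth measured via integrated firefly luciferase reporter in P. falciparum. Infected erythrocytes at 2% hematocrit, 0.05% parasitemia final were treated 96 hours at 37 C under 5% CO2, and luminescence was read.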
Sm TGR block: S. mansoni TGR enzyme inhibition; AID 485364; Potency, µM (series often up to 114 µM), hits mostly inhibitors; 360,000 tested, 3% active; Q962Y6; purified TGR, DTNB reduction, TNB absorbance 405 nm; also: nearly all actives have a fitted effect of over 60% in size
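Kinetic colorimetric format: TGR-catalysed, NADPH-driven DTNB reduction monitored via TNB absorbance. Enzyme dispensed at 20 nM; compound exposure 15 min at room temperature before reaction start.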
AmpC inh no detg: blocks E. coli AmpC beta-lactamase in detergent-free assay; AmpC nitrocefin hydrolysis, absorbance 480 nm, 0.0001% Triton; Potency, µM (doses to about 57.1 µM), most hits filed as inhibitors; 330,000 tested, 0.52% active; AID 485341; also: nearly all actives have a fitted effect of over 20% in size
Target sequence (P00811 whole entry, looked up): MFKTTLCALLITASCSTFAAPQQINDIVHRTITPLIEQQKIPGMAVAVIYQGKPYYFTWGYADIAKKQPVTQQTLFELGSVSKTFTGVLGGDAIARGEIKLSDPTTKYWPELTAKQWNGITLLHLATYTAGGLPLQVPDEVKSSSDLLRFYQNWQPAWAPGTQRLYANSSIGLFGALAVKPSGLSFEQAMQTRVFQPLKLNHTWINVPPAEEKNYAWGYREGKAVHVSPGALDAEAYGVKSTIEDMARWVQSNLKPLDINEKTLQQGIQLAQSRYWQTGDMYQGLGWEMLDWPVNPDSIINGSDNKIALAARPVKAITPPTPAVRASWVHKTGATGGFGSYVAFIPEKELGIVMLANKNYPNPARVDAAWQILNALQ
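AmpC (5.3 nM in the dispensed reagent) in 20 mM phosphate pH 7.0 with 0.01% (detergent screen) or 0.0001% Triton X-100 was preincubated with compounds for 15 min at room temperature. Nitrocefin was then added from an 800 uM solution, and hydrolysis was followed at 480 nm.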
AmpC detergent: inhibitors of E. coli AmpC beta-lactamase with detergent; AmpC hydrolysis of nitrocefin, absorbance 480 nm, 0.01% Triton; Potency, µM (titrated, usually from 114 µM), hits mostly inhibitors; 370,000 tested, 0.041% active; AID 485294; also: nearly all actives have a fitted effect of over 25% in size
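20 mM phosphate pH 7.0 + 0.01% (detergent screen) or 0.0001% Triton X-100; 5.3 nM AmpC reagent; cpd preinc 15 min RT; nitrocefin (800 uM stock) to start; A480 q20 s × 4 min; Activity was normalised to no-enzyme and no-compound control wells.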
SARS PLpro yeast: SARS-CoV PLP inhibition in yeast | S. cerevisiae expressing SARS-CoV PLpro, growth rescue | Potency, µM (doses to about 32.9 µM), hits mostly activators | 330,000 tested, 0.19% active; calls by dose curve; also: nearly all actives have a fitted effect of over 55% in size
A number is an active result; i = inactive; ? = inconclusive; nt = no result shown; [ ] = another dose, or the depositor's remark. Shown are actives, neighbours in structure and some others; about 12% of the full set was active somewhere. Unless noted, calls follow the shape of the dose curve; as a rule, active = well fitted curve in the direction sought with a large enough effect; inconclusive = small, poorly fitted or top-dose-only effect, or another doubt; inactive = no such curve, though single readings can be large; an effect the other way counts as inactive or inconclusive.

SMILES | Pf growth 48h | Pf growth 96h | Sm TGR block | AmpC inh no detg | AmpC detergent | SARS PLpro yeast
N#CC1=C(N)Oc2cc(O)c(Cl)cc2C1c1ccccc1F (centres undefined) | nt | i | 45µM | i | i | i
CCn1cc(S(=O)(=O)c2cc(C)cc(C)c2)c(=O)c2cc(F)c(N3CCN(c4ccccc4)CC3)cc21 | nt | nt | i | nt | i | nt
Cc1ccc(C(=O)/C=C\C(=O)c2ccc(C)cc2)cc1 | i | i | 1.8µM | i | i | i
COc1cc(C(=O)Nc2cccc(C)c2C)ccc1OCC(=O)N1CCOCC1 | i | i | i | i | ? | i
COc1ccc(CNC(=O)CN(c2ccccc2OC)S(=O)(=O)c2ccc(C)cc2)cc1 | nt | nt | i | nt | i | nt
Cc1[nH]c2ccccc2c1/C=C/c1cc[n+](C)cc1 | 0.415µM | 0.147µM | i | i | ? | i
C=CCN=c1scc(-c2ccco2)n1/N=C/c1ccc(O)c(O)c1O | ? | ? | i | 4.5µM | i | i
O=C(Nc1nnc(N2CCCCCC2)s1)Nc1ccccc1C(F)(F)F | nt | nt | i | nt | i | nt
Cc1nn(C)c(C)c1S(=O)(=O)N(CC(=O)NCCc1ccccc1)c1ccc(C(C)C)cc1 | nt | nt | i | nt | i | nt
COc1cccc2c1Oc1nc(-c3ccccc3)nc(SCC(=O)N3CCCCC3)c1C2 | nt | nt | i | nt | i | nt
FC(F)(F)c1cccc(NC(=S)Nc2ccc(Cl)cc2Cl)c1 | ? | ? | 22µM | i | i | i
CNC(=O)c1cc2n(n1)CCCN(Cc1ccc(F)cc1)C2=O | nt | nt | i | nt | i | nt
O=C(COc1cc(O)c2c(=O)cc(-c3ccccc3)oc2c1)c1cccc([N+](=O)[O-])c1 | 4.1µM | i | i | i | i | i
Cc1ccc(CNC(=O)C2CCCN(C(=O)Nc3ccc(F)cc3)C2)cc1 (centres undefined) | i | i | i | i | i | i
O=C(N/N=C/c1ccc[nH]1)c1ccc(O)cc1 | i | 10µM | i | i | i | i
COc1ccccc1N1C(=O)c2ccccc2NC1c1ccncc1 (centres undefined) | i | ? | i | i | i | i
O=C(O)[C@@H]1CCCC[C@@H]1C(=O)N1CCc2ccccc2C1CN1C(=O)c2ccccc2C1=O (some centres undefined) | nt | i | i[11.4 µM] | i | i | i
COC(=O)C1=C(C)NC2=C(C(=O)CCC2)C1c1cn(Cc2ccc(Cl)cc2Cl)nc1-c1ccccc1 (centres undefined) | 2.62µM | 1.85µM | i | i | ? | i
O=C(Nc1cnc2ccccn2c1=O)c1ccc(F)cc1 | i | 13µM | i | ? | i | i
O=[N+]([O-])c1ccc2c(c1)S(=O)c1ccccc1-2 (centres undefined) | 8.3µM | ? | i | i | ? | i
O=C(NC1(C(F)(F)F)Oc2ccccc2O1)N1CCCC1 | i | i | 40µM | i | i | i
O=[N+]([O-])c1cc(Br)c(O)c(C=Nc2ccc(N3CCOCC3)cc2)c1 | ? | i | i | i | i | i
CC(NC(=O)c1ccc2c(c1)sc1nc(-c3ccc(F)cc3)cn12)C12CC3CC(CC(C3)C1)C2 (centres undefined) | nt | nt | i | nt | i | nt
CN(C)Cc1ccc(CNC(=O)COc2ccc3ccccc3c2)cc1 | i | i | i | i | i | i
Cc1cc(C)c2c(=O)n(CC(=O)N3CCC(N4CCCCC4)CC3)sc2n1 | nt | ? | i | 20µM | 56µM | i
CSc1ccc(CCNC(=O)c2cc(C)nc3c2c(C)nn3-c2ccccc2)cc1 | nt | nt | i | nt | i | nt
CC1Sc2ccc(S(=O)(=O)N3CCC(C(=O)NCc4ccco4)CC3)cc2NC1=O (centres undefined) | ? | ? | i | i | i | i
